Screens: PubChem BioAssay, The Scripps Research Institute Molecular Screening Center
UHRF1 binding: UHRF1 methylated DNA binding inhibitors, primary screen, counter-screen for MBD2 inhibitor project, biochemical, TR-FRET, human UHRF1, single concentration; inhibition, % at 4.4 µM; E3 ubiquitin-protein ligase UHRF1 (Homo sapiens), Q96T88; UHRF1 binding to methylated oligo; hit rate 0.75% among 370,000; in the data active means inhibition above about 21%;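 further: UHRF1 SRA domain binding a hemimethylated CpG hairpin DNA probe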
PLC-gamma1 inh: PLC-gamma1 enzyme inhibitors, primary screen, biochemical, fluorescence, purified enzyme. fluorogenic substrate. hit rate 0.84% among 370,000. 1-phosphatidylinositol 4,5-bisphosphate phosphodiesterase gamma-1 (Homo sapiens), P19174. inhibition, % at 12.2 µM; in the data active means inhibition above about 9.5%
Target sequence (P19174 whole entry, looked up): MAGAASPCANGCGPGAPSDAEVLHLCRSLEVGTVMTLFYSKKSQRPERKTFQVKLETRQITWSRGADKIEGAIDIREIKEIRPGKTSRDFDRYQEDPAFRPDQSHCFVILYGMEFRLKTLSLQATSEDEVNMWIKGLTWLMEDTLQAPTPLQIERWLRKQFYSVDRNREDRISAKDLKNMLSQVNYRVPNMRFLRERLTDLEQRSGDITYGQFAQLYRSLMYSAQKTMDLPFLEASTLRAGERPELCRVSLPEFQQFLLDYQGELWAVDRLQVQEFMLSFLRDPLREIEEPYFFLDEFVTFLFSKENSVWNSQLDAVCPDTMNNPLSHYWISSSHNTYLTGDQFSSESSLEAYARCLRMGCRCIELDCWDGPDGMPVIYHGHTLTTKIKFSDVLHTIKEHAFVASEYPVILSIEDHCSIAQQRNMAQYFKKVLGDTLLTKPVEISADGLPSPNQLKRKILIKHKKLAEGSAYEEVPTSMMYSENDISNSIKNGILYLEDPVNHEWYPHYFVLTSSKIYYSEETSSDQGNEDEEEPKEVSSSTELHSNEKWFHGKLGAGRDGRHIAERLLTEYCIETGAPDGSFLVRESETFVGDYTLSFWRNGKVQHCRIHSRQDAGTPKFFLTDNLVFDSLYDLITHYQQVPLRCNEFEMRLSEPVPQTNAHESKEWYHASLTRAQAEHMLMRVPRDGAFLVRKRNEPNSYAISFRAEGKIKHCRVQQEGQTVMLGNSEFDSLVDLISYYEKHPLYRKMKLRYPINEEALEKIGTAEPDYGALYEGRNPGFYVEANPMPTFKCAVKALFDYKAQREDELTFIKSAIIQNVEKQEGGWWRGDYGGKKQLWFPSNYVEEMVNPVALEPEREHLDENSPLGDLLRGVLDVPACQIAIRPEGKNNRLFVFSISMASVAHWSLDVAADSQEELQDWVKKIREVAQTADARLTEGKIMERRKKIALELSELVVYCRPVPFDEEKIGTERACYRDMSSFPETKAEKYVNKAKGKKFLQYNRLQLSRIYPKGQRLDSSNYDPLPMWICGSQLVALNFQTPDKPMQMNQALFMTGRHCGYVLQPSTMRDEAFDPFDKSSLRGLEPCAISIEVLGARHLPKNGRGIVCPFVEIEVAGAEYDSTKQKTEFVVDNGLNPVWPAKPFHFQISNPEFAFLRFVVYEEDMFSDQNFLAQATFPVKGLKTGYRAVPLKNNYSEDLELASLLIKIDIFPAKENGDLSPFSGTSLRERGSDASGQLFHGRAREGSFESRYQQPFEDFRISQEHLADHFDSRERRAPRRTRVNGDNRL
PLCb3 inh: human PLC-beta3 inhibitors, primary screen, biochemical, fluorescence; 1-phosphatidylinositol 4,5-bisphosphate phosphodiesterase beta-3 (Homo sapiens), Q01970; Purified PLC-beta3, fluorogenic substrate; inhibition, % at 12.2 µM; hit rate 0.18% among 370,000; AID 720704, 2013; in the data active means inhibition above about 11%
LEDGF integ inh: blockers of LEDGF/p75-dependent integrase strand transfer – biochemical, TR-FRET, high throughput, primary screen | hit rate 0.64% among 370,000 | inhibition, % at 3.7 µM | TR-FRET IN-LEDGF/p75 DNA integration, Eu/Cy5;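 active means inhibition above the screen-wide mean plus 3 SD, cut at about 13% in these data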;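 further: signal is the Cy5 over europium emission ratio at 671 and 618 nm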
MBD2 DNA inh: inhibitors of MBD2 binding to methylated DNA, primary screen, biochemical, TR-FRET, DNA-binding domain, human; MBD2 binding to methylated oligonucleotide; inhibition, % at 4.4 µM; hit rate 0.31% among 370,000; AID 686964, 2013; in the data active means inhibition above about 13%
Large screens that a line does not name were inactive; ! = not active in a repeat. Hits are enriched below; roughly 2.4% of the tested compounds scored in any of these assays.

CC(=O)c1cccc(NC(=O)C2(c3ccccc3)CC2(Cl)Cl)c1 (stereo not drawn)	UHRF1 binding 25
CC(CCN1CCC(CN2C(=S)NCC2Cc2ccccc2)CC1)c1ccccc1 (stereo not drawn)	UHRF1 binding 21
Cn1cccc1/C=N/NC(=O)c1ccc[n+]([O-])c1	UHRF1 binding 22
CC1CCCN(C(=O)COC(=O)COc2ccc(C#N)cc2)C1 (stereo not drawn)	none
CCCC(=O)Nc1ccc(NC(=O)Cc2ccccc2)cn1	none
N/C(=N\N=Cc1ccc2c(c1)OCO2)NN=Cc1ccc2c(c1)OCO2	LEDGF integ inh 43
CCCCn1c(=O)[nH]c2nc3cc(NC(C)=O)ccc3nc2c1=O	UHRF1 binding 44.7
NC(=O)NCCC1=CCCCC1	none
CC1CCCC(NC(=O)COC(=O)c2ccc(S(=O)(=O)N3CCOCC3)cc2)C1C (stereo not drawn)	UHRF1 binding 21
CCN(CC)S(=O)(=O)c1cccc(NC(=O)COC(=O)C2COc3ccccc3O2)c1 (stereo not drawn)	UHRF1 binding 23.7
Cc1occc1-c1nnc(SCC(=O)Nc2ccccn2)n1-c1ccccc1	none
COc1ccc(Cc2nnc(NC(=O)C3CCCO3)s2)cc1OC (stereo not drawn)	none
Cc1ccc(C(=O)Nc2ccc(O)c(C(=O)O)c2)o1	UHRF1 binding 44
CCCC/C=C1\CCc2c([nH]c3ccccc23)C1=O	UHRF1 binding 23.6
Cc1ccc(S(=O)(=O)N2CCCCC2)cc1C(=O)OCC(=O)NC(=O)NC12CC3CC(CC(C3)C1)C2	UHRF1 binding 45
Nc1nc(SCc2ccc(Br)cc2)[nH]c(=O)c1-c1ccccc1	UHRF1 binding 29
CCOc1ccc(NC(=O)C2CC(=O)N(CCc3ccccc3)C2)cc1OC (stereo not drawn)	UHRF1 binding 24
CC(C)(C)c1ccc(/C=N/N2C(=O)CSC2=S)cc1	none
CS(=O)(=O)N(CC(=O)NC1CCCCCC1)Cc1ccc(Cl)cc1	UHRF1 binding 48.6
OC(CSc1c(Cl)cccc1Cl)CN1CCN(c2ccc(F)cc2)CC1 (stereo not drawn)	PLC-gamma1 inh 15
C#CCNC(=O)C[C@H]1C[C@@]2(C(=O)OC)C(=C[C@H](C3CCCC3)O[C@@H]2C)N(CCc2ccc(OC)c(OC)c2)C1=O	none
CCN(C(=O)c1nn(-c2ccc(OC)cc2)c(=O)c2c1c1ccccc1n2C)c1ccc(OC)cc1	UHRF1 binding 22.4
COc1ccc(N2CCN(C(=O)c3ccc4c(c3)CCN4S(=O)(=O)c3ccccc3)CC2)cc1	none
COc1cc(NS(=O)(=O)c2ccc(NC(=S)NC(=O)C3CCCC3)cc2)nc(OC)n1	none
C[C@@H]1COc2cc(N3CCCCC3)ccc2S(=O)(=O)N1	UHRF1 binding 22
CSc1ccccc1C(=O)Nc1cccc(C(C)O)c1 (stereo not drawn)	UHRF1 binding 21.4
Cc1ccc(-n2c(SCc3cccc4ccccc34)nnc2-c2ccccn2)cc1	none
CCCCNC(=O)NC1CCN(CC(=O)Nc2ccc3c(c2)OCCO3)CC1	UHRF1 binding 32
C[C@@H]1CN([C@@H](C)CO)C(=O)c2cc(C#CC3CCCCC3)cnc2O[C@@H]1CN(C)S(=O)(=O)c1ccc(F)cc1	UHRF1 binding 21.5
CC1CCCC(NC(=O)COc2ncnc3ccccc23)C1C (stereo not drawn)	none
COc1ccc(-c2c(S(=O)(=O)c3ccccc3)cnn2-c2ccccc2)cc1	none
O=C(Cn1cccc1C(=O)c1ccccc1)NCCc1ccc(Cl)cc1	none
Cc1cccc(NC(=O)[C@H]2CC(=O)O[C@@H]2c2ccccc2)c1C	none
NS(=O)(=O)c1ccc(CCNC(=O)[C@@H]2CCCN2S(=O)(=O)c2ccccc2F)cc1	none
C#CCOCCOCCOCCNc1nc(N2CCN(C(=O)[C@H](CCC(=O)O)n3cc([C@@H](N)CCCCN)nn3)CC2)nc(N2CCN(C(=O)[C@H](CCC(=O)O)n3cc([C@@H](N)CCCCN)nn3)CC2)n1	none
CCC[C@H]1[C@@H](NC(=O)NCC)CC[C@@]23CCCN2C(=O)CCC[C@@H]13	none
COc1ccc(-c2cc(-c3nnc(SCC(=O)NC4CCCCC4)n3N)[nH]n2)cc1	none
Cn1c(N)c(S(=O)(=O)N2CCN(c3ccccc3F)CC2)c(=O)n(C)c1=O	none
CC(C)Cn1c(N)c(C(=O)CSc2nnc(-c3ccco3)n2C)c(=O)n(C)c1=O	UHRF1 binding 33
COc1ccc(-n2c(N)c(C(=O)NCc3ccco3)c3nc4ccccc4nc32)cc1OC	UHRF1 binding 47
CC(C)CNc1cccc2c1S(=O)(=O)N(Cc1cn(Cc3cccc(F)c3)nn1)Cc1ccccc1O2	none
C#CCN1CC(N(C)CCOC(=O)c2cc(C)cc(C)c2)CS1(=O)=O (stereo not drawn)	none
CCOC(=O)/C=C(\C)Sc1cc(O)c2ccccc2c1O	LEDGF integ inh 29
Oc1cccc(/C=N/Nc2ncnc3c2ncn3Cc2ccccc2)c1	none
O=C(CCSc1ccccc1)Nc1ccccc1Br	UHRF1 binding 25.5
CCOC(=O)c1c(C)oc2ccc(OS(C)(=O)=O)cc12	none
COc1ccc(C(=S)N2CCCCCC2)cc1	PLC-gamma1 inh 9.9
COc1cc(NC(C)=O)c2ncccc2c1NC(C)=O	none
CC(C)(C)NC(=S)N/N=C/c1c(Cl)cccc1Cl	UHRF1 binding 36
C[C@H]1CN([C@@H](C)CO)C(=O)c2cc(C#CCC3CCCC3)cnc2O[C@@H]1CN(C)C(=O)CC1CC1	UHRF1 binding 21.7
COc1ccc(-c2cc(-c3ccccc3)nc(Cl)n2)cc1OC	UHRF1 binding 29.8
COc1ccc(N(CC(=O)NC2CC3CCC2C3)S(=O)(=O)c2ccc(C)cc2)cc1Cl (stereo not drawn)	UHRF1 binding 22
NC(=O)N/N=C/c1coc2ccc3ccccc3c2c1=O	none
O=C(CSc1nnc(-c2ccncc2)o1)NC1CCCCC1	none
CCOc1ccc2c(c1)[nH]c(=S)n2C	UHRF1 binding 39
CCOC(=O)/C=C(\C)Sc1cc(=O)oc2ccccc12	none
CC(NC(=O)CNC(=S)N(Cc1ccccc1)Cc1cccnc1)c1ccccc1 (stereo not drawn)	none
N#Cc1nc(-c2ccccc2F)oc1NCCc1ccccc1	none
Cc1ccc(N(CC(=O)NN=C2CCN(C)CC2)S(=O)(=O)c2ccc(C)cc2)cc1	none
C[C@@H]1CN([C@@H](C)CO)S(=O)(=O)c2ccc(Br)cc2O[C@H]1CN(C)C(=O)Nc1ccc2c(c1)OCO2	UHRF1 binding 56
